# Most compounds without a hit are left out; they make up all but 1.5% or so of the library.
# VHR inh abs = DUSP3 (human) phosphatase inhibition; recombinant VHR phosphatase, pNPP absorbance; inhibition, % at 13.3 µM; hit rate 0.52% among 290,000; in the data active means inhibition above about 50%
# CCHF vOTU inh-1 = blocks the CCHF virus ovarian tumor domain protease. inhibition, % at 11.5 µM. hit rate 0.55% among 370,000. CCHFV vOTU protease, Pep-AMC fluorescence. AID 651958
# PrPC surface inh = cell surface PrPC inhibition, primary TR-FRET screen | P04156 | TR-FRET read-out | inhibition, % at 13.8 µM | hit rate 0.43% among 370,000 | AID 720596; in the data active means inhibition above about 24%
# Vc quorum ag = induces V. cholerae light production without autoinducers; V. cholerae BH1578 lux reporter, luminescence, 6 h; activation, % at 18.7 µM; hit rate 0.16% among 350,000; AID 588436; in the data active means activation mostly above about 9.7%, no sharp cut-off
# TcdB GH inh = blocks C. difficile toxin B glycohydrolase activity; P18177; TcdB glycohydrolase enzymatic assay, plate reader; inhibition, % at 9.99 µM; hit rate 0.24% among 350,000; in the data active means inhibition above about 10%
# SSB-PriA inh = inhibitors of Klebsiella pneumoniae PriA binding to SSB C-terminal tail | hit rate 0.6% among 430,000 | AID 1272365 | AlphaScreen SSBct-PriA binding, biotinylated peptide | inhibition, % at 33 µM; in the data active means inhibition mostly above about 37%, no sharp cut-off; inactive means mostly below about 20%
# CCHF vOTU inh-2 = confirmation of CCHF virus vOTU protease inhibitors; Recombinant CCHFV vOTU, Pep-AMC fluorescence; shares compounds with CCHF vOTU inh-1; hit rate 17% among 1,900; inhibition, % at 11.5 µM
# Hits are given with their value; - = inactive; . = not tested or not shown. Unless noted, no stated cut-off is given here; in the data, active means inhibition above about 30%; inactive means the rest.
SMILES,VHR inh abs,CCHF vOTU inh-1,PrPC surface inh,Vc quorum ag,TcdB GH inh,SSB-PriA inh,CCHF vOTU inh-2
COc1ccc(CNc2ncnc3cc(Cl)ccc23)cc1,-,-,-,.,-,-,.
CC1=NN(c2ccc(C)c(C)c2)C(=O)C1C(c1cccc(O)c1)C1C(=O)N(c2ccc(C)c(C)c2)N=C1C (centres undefined),54,42,-,-,.,-,-
CN(C)S(=O)(=O)c1cccc(NC(=S)Nc2cccc3cnccc23)c1,-,40,-,-,-,-,89
O=C(Nc1ccc2oc(=O)ccc2c1)c1ccc(-c2cccc(Cl)c2)o1,-,-,-,-,-,-,.
CC1=C(C(=O)N(C(C)C)C(C)C)CC(CC(=O)NCC2CCCCC2)C(=O)N1Cc1ccc(C(C)(C)C)cc1 (centres undefined),.,37.5,-,.,-,.,-
COc1cc(/C=C2\SC(=S)N(CC(=O)Nc3cccnc3)C2=O)cc(OC)c1OC,-,-,-,-,-,-,.
Cc1ccc(C(=O)NC(C)c2nc3ccccc3n2CC(=O)Nc2c(C)cc(C)cc2C)cc1 (centres undefined),-,.,.,.,.,.,.
CCOC(=O)c1c(C)nc2ccc(Cl)cc2c1-c1ccccc1,-,-,-,-,-,-,.
COC(=O)c1ccccc1NC(=O)C1CCCC1,-,-,-,-,.,-,.
CN(C(=S)Nc1ccc(SC(F)F)cc1)c1ccc(O)cc1,-,30,-,-,-,-,-
CC(C)c1ccc(OCC(=O)Nc2cccc(C(=O)Nc3ccccc3C(=O)O)c2)cc1,-,31,-,-,-,-,-
O=C(O)c1ccc(NC2=C(N3CCOCC3)C(=O)c3ccccc3C2=O)cc1,-,57,-,-,.,-,-
COC(=O)c1cn(CC(=O)Nc2cc(Cl)ccc2C)c2nc(C)ccc2c1=O,.,.,.,.,.,-,.
CCc1ccc(S(=O)(=O)N2CCN(c3ncncc3C)CC2)s1,.,.,.,.,.,-,.
COc1ccnc(Oc2ccc(F)cc2)c1C(=O)NC=NOCc1cccc(F)c1,.,.,.,.,.,-,.
CN(C(=O)CCCn1nc(-c2ccc(F)cc2)ccc1=O)c1ccccc1,.,.,.,.,.,-,.
Cc1cc(=O)[nH]c(-n2nc(C)cc2NC(=O)C(=O)NCc2ccco2)n1,.,.,.,.,.,-,.
O=C(NCC1CCN(Cc2ccccc2)CC1)c1ccco1,.,.,.,.,.,-,.
O=C(CCSc1ccc2ccccc2n1)NCCc1ccccc1,.,.,.,.,.,-,.
O=C(NC1CCCCC1)C(c1ccnc2ccccc12)n1c(=O)c(-c2ccco2)nc2ccccc21 (centres undefined),.,33,-,.,-,.,-
COC(=O)c1ccccc1NC(=O)COC(=O)C1CCCCC1,-,32,-,-,-,-,-
Nc1nc(-c2ccccc2)nc2sc3c(c12)CCCC3,-,30.1,-,-,.,-,-
O=C(c1cc(Br)cs1)N(CCc1cccs1)Cc1ccco1,.,.,.,.,.,-,.
O=C(N/N=C\c1c[nH]c2ccccc12)c1ccc(O)cc1,-,32,-,-,-,.,-
COc1ccc(-c2nn(-c3ccc(C)c(Cl)c3)c3c2cnc2ccc(F)cc23)cc1,.,.,.,.,.,-,.
SMILES,VHR inh abs,CCHF vOTU inh-1,PrPC surface inh,Vc quorum ag,TcdB GH inh,SSB-PriA inh,CCHF vOTU inh-2
COc1ccc2ccccc2c1C1CC(=O)N2CN(C)CSC2=C1C#N (centres undefined),-,79,-,-,-,-,56
CC(C)CC(=O)N1CCN(Cc2ccc(Cl)cc2)CC1,-,-,-,-,-,-,.
O=C(NCCc1ccccc1Cl)[C@@H]1CCCN1C(=O)[C@@H](NS(=O)(=O)c1ccc(F)cc1F)C1CCCCC1,.,34,-,.,-,.,-
Cc1cc(C)c(NC(=O)COC(=O)c2ccc([N+](=O)[O-])s2)c(C)c1,-,54.3,-,-,.,-,-
CCOC(=O)c1c(/N=C/c2cc([N+](=O)[O-])ccc2O)sc(C)c1C,-,30,-,-,-,.,-
O=C(O)c1cccc(NS(=O)(=O)c2ccc3nnn(O)c3c2)c1,-,-,-,-,.,-,.
Cc1ccc2c(c1N)C(=O)c1ccccc1C2=O,.,-,-,-,-,-,.
CC(=O)N(C1=C(N2CCOCC2)C(=O)c2ccccc2C1=O)c1ccc(C(=O)O)cc1,-,52,-,-,-,-,36
CCOC(=O)C(CNc1ccc(O)cc1)NC(=O)c1ccccc1 (centres undefined),.,48.9,-,.,-,.,-
C=CCn1c(SCC(=O)N2CCOCC2)nc2sc3c(c2c1=O)CCCC3,-,-,-,-,.,-,.
CCOC(=O)c1oc2c(c1C)/C(=N/O)CCC2,-,33,-,-,-,.,-
O=[N+]([O-])c1cc(Br)c2c(c1)CCN2,.,30,-,-,-,.,-
CC1(C)CC(=O)C2=C(C1)c1c(ccc3ccccc13)NC2c1cc([N+](=O)[O-])cc([N+](=O)[O-])c1O (centres undefined),-,44,-,-,-,-,-
Cc1cccc(COC[C@H](CC(C)C)N2CCN(C(=O)c3ccc(C(C)(C)C)cc3)CCC2=O)c1,.,30,-,.,-,.,-
COc1cccc(/C=N/Nc2nnc(C)n2N)c1O,-,88,-,-,-,.,-
CC1=NN(c2ccccc2)C(=O)C1C=Nc1ccc(N(C)C)cc1 (centres undefined),-,30,-,-,-,-,-
CC(C)C[C@@H](COCc1ccc(F)cc1)N1CCN(C(=O)c2cccc(C(F)(F)F)c2)CCC1=O,.,31,-,.,-,.,-
CCOc1ccc(CC(=O)N(Cc2cnc3ccccn23)C2CC2)cc1,.,.,.,.,.,-,.
Cc1cccc[n+]1C1C(c2ccccc2)C(C#N)=C(C(=C=[N-])C#N)NC1(O)C1CC1 (centres undefined),-,.,.,-,.,-,.
COc1cc(/C=N/Nc2nncn2N)ccc1OCc1c(C)no[n+]1[O-],-,97.2,-,-,-,-,-
Cc1ccc(C2C(C#N)=C(N)SC(N)=C2C#N)c(C)c1,-,.,.,-,.,-,.
Cc1ccc2c(c1)c(=O)c1c3n2CCN(C(=O)CCl)C3CC1 (centres undefined),-,51.4,-,-,.,-,-
COCCN(Cc1ccoc1)C(=O)c1ccc2c(c1)OCO2,.,.,.,.,.,-,.
Cc1ccccc1CSc1nnc(-c2ccccn2)n1C,-,-,-,-,-,-,.
N#C/C(=N/OC(=O)Cc1ccc(Cl)cc1)c1nc2ccccc2s1,.,.,.,.,.,-,.
Cc1ccc(Cn2ccc(=O)c(OCc3c(Cl)cccc3Cl)c2C)cc1,-,30,-,-,.,-,-
CC(C)C[C@H](NC(=O)c1nc[nH]c1C(=O)NCCCCCNC(=O)OC(C)(C)C)C(=O)OCc1ccccc1,-,30.3,-,-,-,-,-
Nc1ccc2cc3ccc(N)cc3nc2c1,.,53,-,.,.,.,30

# Screening data as filed in PubChem BioAssay.
